# PI4K2A inh: blocks human PI4K2A kinase activity; activity change, negative = inhibition, % at 76.9 µM; purified PI4K2A, ADP-Glo luminescence, 1 h; active compounds read low; 420,000 tested, 0.13% active; Q9BTU6; in the data active = activity change below about -50%; inconclusive = mostly about -30% to -49%;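 note: -100% = wells without enzyme as full effect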
#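 ADP-Glo luminescence measured ADP generated by PI4K2A enzyme (4 ug/mL before mixing) with 1.2 mM PI substrate (pre-mix) and 300 microM ATP (pre-mix). Tris pH7.5 buffer with MgCl2, Triton X-100; 1 h reaction at ambient temperature.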
# D3 antag: D3 dopamine receptor (human) antagonism; P35462; D3R cells, DiscoveRx beta-arrestin luminescence, antagonist mode; active compounds read low; max response, negative = inhibition, %; 360,000 tested, 2.5% active; AID 652054; in the data active = max response below about -50%; inconclusive = no clear call, values can overlap the other calls; note: % is set by controls: 0 for no effect and ±100 for the full control effect
#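 Cells plated overnight at 1500 cells/well, then exposed to library compounds with dopamine controls for 90 minutes at 37 degrees C. DiscoveRx reagent added for 30–60 minutes at room temperature; luminescence read, quantitative HTS format.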
# DRD3 agonist: D3 dopamine receptor (human) agonism; P35462; D3R DiscoveRx beta-arrestin cells, luminescence, 90 min; max activation, %; 410,000 tested, 0.58% active; AID 652048; in the data active = max activation above about 30%; note: 0% is about no effect
#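 Agonist-mode cell screen: cells plated at 1500/well and incubated overnight at 37 °C, then exposed to library compounds for 90 min at 37 °C. Detection reagent was added for 30–60 min at room temperature, and luminescence was read.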
# PI5P4K alpha inh: inhibitors of human PI5P4K alpha; 330,000 tested, 1.2% active; max response, %; AID 652105; P48426; PI5P4Kalpha enzyme, ADP-Glo luminescence, 60 min; active compounds read low; active = max response of -50% or lower; inconclusive = between -30% and -50%; inactive = -30% or higher; note: value at the top dose of about 77 µM; % is set by controls: 0 for no effect and ±100 for the full control effect
# Target sequence (P48426 whole entry, looked up): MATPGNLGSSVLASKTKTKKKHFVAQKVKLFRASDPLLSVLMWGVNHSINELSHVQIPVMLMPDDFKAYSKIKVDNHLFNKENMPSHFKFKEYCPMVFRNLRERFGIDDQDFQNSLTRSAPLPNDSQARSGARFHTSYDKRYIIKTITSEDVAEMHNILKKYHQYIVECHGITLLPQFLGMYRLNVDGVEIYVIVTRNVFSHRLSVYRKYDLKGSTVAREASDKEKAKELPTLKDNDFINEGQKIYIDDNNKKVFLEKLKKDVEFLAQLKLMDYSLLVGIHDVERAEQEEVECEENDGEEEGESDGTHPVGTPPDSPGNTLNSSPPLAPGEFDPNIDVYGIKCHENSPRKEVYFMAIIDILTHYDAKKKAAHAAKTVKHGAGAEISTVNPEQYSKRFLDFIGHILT
#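 ADP-Glo luminescence end-point read after a 60 min room-temperature kinase reaction of PI5P4Kalpha plus substrate, initiated with ATP at 5 microM final. Buffer: 0.038 M HEPES pH 7.4, EGTA, 0.1% CHAPS, 5% DMSO.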
# LDHA inh: inhibitors of human lactate dehydrogenase A; activity change, % (values are at about 110 or 230 µM); 480,000 tested, 0.15% active; purified LDHA, NADH/diaphorase-resazurin fluorescence; active compounds read low; in the data active = activity change below about -30%; inconclusive = mostly about -25% to -30%;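 note: plate controls were DMSO wells for no effect and wells without enzyme for full effect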
#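 LDH5 2 nM; NADH 0.06 mM, pyruvate 0.2 mM; 200 mM Tris pH 7.4, EDTA, Tween-20; 5 min RT. Detection: diaphorase 0.133 mg/mL + resazurin 37 µM, fluorescence ex540/em590 at 0 and 20 min; normalized to enzyme-free and DMSO wells.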
# Active calls of the source: *; ? = inconclusive; / = no result given; ! = not confirmed by another sample. The list is not random: actives were taken first. Their share in the collection is about 3.3%.
SMILES,PI4K2A inh,D3 antag,DRD3 agonist,PI5P4K alpha inh,LDHA inh
CCCC(=O)OC12CCCN(C1)/C(=C/c1ccc(Cl)cc1)C2 (stereo not given),-4,/,/,/,/
COc1ccc(N=Cc2nc(-c3ccco3)oc2O)cc1,7,-52*,-21,-8,-1
O=C1C(Cc2ccccc2)Nc2ncnc(N3CCOCC3)c2N1Cc1ccc(Br)cc1 (stereo not given),4,-66*,-27,-7,1
O=C(O)c1cccc(-n2cccc2/C=C2/NC(=O)N(c3cccc(Cl)c3)C2=O)c1,-4,-10,-7,-59*,-30*!
CC(=O)Oc1ccc(/C=C2/CCc3ccccc3C2=O)cc1,-79*,-15,-12,?,4
CN1C(=O)Cc2cc(S(=O)(=O)N3CCN(c4ccc(Cl)cc4)CC3)ccc21,6,17,0,-17,-3
C/C(=C/C(=O)NS(=O)(=O)N(C)C)c1ccc(F)cc1,/,/,/,/,6
NC(=O)c1ncn([C@@H]2O[C@H](CNCc3ccc(-c4cc(C(F)(F)F)ccc4Cl)o3)[C@@H](O)[C@H]2O)n1,-2,-52*,-70,-2,-10
CC(=O)C(C(C)=O)C(NC(=O)c1cccnc1)(C(F)(F)F)C(F)(F)F,-8,-3,4,-63*,3
CC1=C/C(=N\Nc2nc(Cl)c(Cl)cc2Cl)CC1,/,/,/,/,8
O=C(NCCC1=CCCCC1)c1[nH]c(C(F)(F)F)nc1-c1ccccc1,0,-6,112*,-7,-7
CCOC(=O)N1CCC(=C2c3ccc(Cl)cc3CCc3cccnc32)CC1,1,126,52*!,6,-3
O=C(NCCCN1CCc2ccccc2C1)C1CCN(c2nnc(-n3cccc3)s2)CC1,0,-82*,-9,3,-8
COC(=O)c1ccccc1NC(=O)COc1ccccc1[N+](=O)[O-],4,2,-1,-3,-4
Cc1nc(-c2ccc(C(=O)N3CCOCC3)cc2)cs1,-17,5,5,-15,-10
Cc1nn2c(NCCN3CCOCC3)cc(C(C)(C)C)nc2c1-c1ccccc1,/,/,/,/,2
COc1ccc(CCNC(=O)Cc2c(C)c3ccc(O)c(C)c3oc2=O)cc1OC,-1,/,38*,/,6
COc1cccc(CNc2nc(NCC3CC3)nc3ccsc23)c1,3,15,1,-23,-7
CC1(C)CS(=O)(=O)N(c2ccc(C(=O)Nc3ccc4c(c3)OCCO4)cc2)C1=O,/,/,/,/,14
C#CCN1C(=O)[C@]2(NCCc3c2[nH]c2ccc(OC)cc32)c2ccccc21,4,/,/,/,/
CCOc1ccc(OCCCCOc2cccc(Cl)c2)cc1,/,/,/,/,-2
CC(C)c1ccc(NC2(C#N)C(=O)Nc3ccccc32)cc1 (stereo not given),12,-53*,-7,11,6
Fc1ccc(OCCCCCCN2CCCC2)cc1,-3,-29,-33,/,-4
CC(C)c1ccc(CC(C)C2C3=C(CCCC3=O)OC3=C2C(=O)CCC3)cc1 (stereo not given),3,3,5,0,1
CC(C)C(=O)NCCc1ccc(C(=O)O)cc1,/,/,/,/,5
SMILES,PI4K2A inh,D3 antag,DRD3 agonist,PI5P4K alpha inh,LDHA inh
Cc1ccc(Cl)cc1N1CCN(C(=O)CSc2nnc3n2C(C)(C)Cc2ccccc2-3)CC1,2,?,45*,-3,-9
Cc1ccc(-n2c(SCc3nnnn3-c3ccccc3)nnc2N2CCCC2)cc1,/,/,/,/,9
COC(=O)c1ccc(C(=O)OC)c(NS(=O)(=O)c2c(C)cc(C)cc2C)c1,/,/,/,/,-3
COc1ccc(C(=O)COC(=O)CCc2ccc(-c3ccccc3)o2)cc1,/,/,/,/,-1
CCCCN(CC)CCNC(=O)C1c2cc(OC)c(OC)cc2C(=O)N2CCc3ccccc3C12 (stereo not given),0,-76*,3,-1,-3
Cc1noc(C)c1C(=O)N1CCCC(C(=O)c2ccc(Cl)cc2)C1 (stereo not given),-4,-12,-11,-4,-3
CC(C(=O)Nc1ccccc1F)N(C)Cc1ccc2c(c1)OCCO2 (stereo not given),/,/,/,/,-21
Cc1ccc(C(=O)Nc2ccc(S(=O)(=O)O)c3cc(S(=O)(=O)O)cc(S(=O)(=O)O)c23)cc1NC(=O)c1cccc(NC(=O)Nc2cccc(C(=O)Nc3cc(C(=O)Nc4ccc(S(=O)(=O)O)c5cc(S(=O)(=O)O)cc(S(=O)(=O)O)c45)ccc3C)c2)c1,?,/,6,/,-94*
O[Si](CCCN1CCCCC1)(c1ccc(F)cc1)C1CCCCC1 (stereo not given),-2,-110*,-87,0,-1
Cc1cccc(-c2n[nH]c(=S)n2/N=C/C=C/c2ccco2)c1,-15,-98*,-10,?,-2
Cc1cccnc1NC(=O)CNC(=O)c1sc2ccccc2c1Cl,-1,0,-14,-2,-2
Nc1nc(N2CCCCC2)nc2ccccc12,5,1,-3,2,-8
CC(O)(c1ccccc1)c1nc(-c2ccc(Cl)cc2)cs1 (stereo not given),-2,-15,-16,7,-6
CC(=O)Oc1ccc2oc(/C=C/N(C)C)c([N+](=O)[O-])c2c1,3,-80*,-6,-5,0
O=C1c2ccccc2C(=O)C1c1ccc(F)cc1,/,/,62*,/,/
O=C(Cn1cc(C(=O)c2ccccc2)c2ccccc21)NCc1ccccc1,/,/,/,/,-35*
CCN1CCN(CCNC(=O)COCc2cc(-c3cccs3)on2)CC1,/,/,/,/,10
Cc1ccccc1C(=O)NC1CC2CCC(C1)N2Cc1ccccc1 (stereo not given),0,-86*,-17,1,-20
CCNC(=O)CNC(=O)Cn1c(C)cc2ccccc21,/,/,/,/,1
COc1ccc(CNC(=O)C2CC(c3ccc(OC)cc3)=NO2)cc1 (stereo not given),7,-11,-6,/,-3
Cc1[nH]c(C)c(S(=O)(=O)NCc2ccc(Cl)cc2)c1C(=O)N1CCCCC1,/,/,/,/,0
O=C(COC(=O)CCC(=O)c1ccc(F)cc1)NCc1ccc(Cl)cc1,2,8,-3,-1,-18
O=C(Nc1ccccc1F)c1ccc(C(=O)c2ccccc2)cc1,-5,-73*,-10,2,-8
c1ccc(CCCCNCC2COc3ccccc3O2)cc1 (stereo not given),4,-91*,-8,-4,-1
Cc1c(P(=S)(c2ccccc2)c2ccccc2)c2ccccc2n1CCc1ccccc1,/,/,/,/,-4
SMILES,PI4K2A inh,D3 antag,DRD3 agonist,PI5P4K alpha inh,LDHA inh
OC(COc1ccc(Cl)cc1)CN1CCC(Cc2ccccc2)CC1 (stereo not given),0,-76*,-11,3,0
CCCCN1C(=O)C(=O)c2cc(Cl)ccc21,15,-120*,-11,-17,16
O=C(c1sc2cc(F)ccc2c1Cl)N1CCN(c2cccc(Cl)c2)CC1,1,3,4,2,-2
CC(=O)COC(=O)C1CCN(S(=O)(=O)c2cc([N+](=O)[O-])ccc2Cl)CC1,-4,16,12,-53*,2
CCN(Cc1ccc(Cl)s1)C(=O)c1cnc(C)cn1,/,/,/,/,-22
COCCCn1c(N)c(-c2nc3ccccc3n2C)c2nc3ccccc3nc21,1,-88*,14,/,1
CC(=O)Nc1cccc(-c2cc(NC=O)c3ncc(-c4ccc(C(C)=O)cc4)n3c2)c1,-4,88,11,-51*,-8
CN(CC1CCN(CCc2cccc(C(F)(F)F)c2)CC1)C(=O)c1ccc(F)cc1F,3,-69*,-27,-1,-1
O=C(CSc1ccc2c(c1)CCC2)Nc1ccc2c(c1)OCCCO2,/,/,/,/,5
